Assay results reported in PubChem BioAssay (NCATS).
Results filed as inconclusive are left out. Active and inactive are the calls of the source. Calls follow the shape of the dose curve; as a rule, active = well fitted activation curve with a large enough effect in the signal ratio (not every such curve was filed as active); inconclusive = small, poorly fitted or top-dose-only effect, or a change in a side signal; inactive = flat fitted curve, though single readings scatter; the % refers to the signal ratio.

Experiment: qHTS assay for small molecule activators of the p53 signaling pathway (AID 651743); also: series mostly up to about 92 µM; % of control where 0% means no effect
Settings: HCT-116 p53RE-bla, beta-lactamase FRET ratio, 16 h; activation: hits give high values
Description: National Center for Advancing Translational Sciences [NCATS] NIH Chemical Genomics Center [NCGC] U.S. Environmental Protection Agency [EPA] National Institutes of Environmental Health Sciences [NIEHS] National Toxicology Program [NTP] Assay Overview: p53, a tumor suppressor protein, is activated following cellular insult, including DNA damage and other cellular stresses. The activation of p53 regulates cell fate by inducing DNA repair, cell cycle arrest, apoptosis, or cellular senescence. The activation of p53, therefore, is a good indicator of DNA damage and other cellular stresses. The CellSensor p53RE-bla HCT-116 cell line (Invitrogen) contains a stably integrated beta-lactamase reporter gene under control of the p53 response elements. The activation of the report gene under culture conditions can be detected by fluorescence intensity. This cell line can be used to screen chemicals in a 1536-well plate format and to identify agonists that activate p53 signaling pathway.
Assay Protocol Summary: The p53RE-bla cells were dispensed at 4,000 cells/5 ul/well in 1536-well black wall/clear bottom plates using a Multidrop dispenser. After the assay plates were incubated at a 37 C/5% CO2 incubator for 5 hours, 23 nL of compounds dissolved in DMSO, positive controls or DMSO only was transferred to the assay plate by a pin tool. The plates were incubated at 37 C for 16 hours. After 1 uL of LiveBLAzer B/G FRET substrate was added using a Flying Reagent Dispenser, the plates were incubated at room temperature for 2 hours, and fluorescence intensity was measured by an Envision plate reader.

SMILES	activation
C[Si]1(C)O[Si](C)(C)O[Si](C)(C)O1	-3.38% (inactive)
Cc1ccc(S(=O)(=O)C(I)I)cc1	4.66% (inactive)
CC(C)(C)c1cc(C(C)(C)C)c(O)c(C(C)(C)C)c1	3.15% (inactive)
C[Si](Cl)(Cl)[Si](C)(Cl)Cl	0.0231% (inactive)
O=c1n(CCO)c(=O)n(CCO)c(=O)n1CCO	3.11% (inactive)
C[Si]1(C)O[Si](C)(C)O[Si](C)(C)O[Si](C)(C)O[Si](C)(C)O1	1.25% (inactive)
CN(C)c1nc(=O)n(C2CCC(O)CC2)c(=O)n1C (stereo not given)	2.9% (inactive)
CCN(Cc1c(F)cccc1Cl)c1c([N+](=O)[O-])cc(C(F)(F)F)cc1[N+](=O)[O-]	1.01% (inactive)
CSC(=O)c1cccc2nnsc12	1.69% (inactive)
CCCCCCCC[Si](OCC)(OCC)OCC	1.43% (inactive)
CC1COCc2cc3c(cc21)C(C)(C)C(C)C3(C)C (stereo not given)	-1.06% (inactive)
CC(C)(C)c1n[nH]c(=O)n(N)c1=O	1.96% (inactive)
CC/C=C\CCOC(=O)c1ccccc1O	-5.63% (inactive)
FC(F)(F)c1ccc(Cl)c(Cl)c1	-5.24% (inactive)
OCc1cccc(Oc2ccccc2)c1	-1.52% (inactive)
CCCCCCCC/C=C\CCCCCCCCCCCCC	-1.77% (inactive)
CCCCCCCC(=O)Oc1c(Br)cc(C#N)cc1Br	6.26% (inactive)
c1ccc(OCCOc2ccccc2)cc1	2.08% (inactive)
c1ccc2c(c1)Cc1ccccc1-2	2.83% (inactive)
CCCCCCCCCCCCCCCC	-5.95% (inactive)

SMILES	activation
COc1ccc(OC)c(OC)c1	-1.46% (inactive)
CC1(C)[C@@H]([C@@H](Br)C(Br)(Br)Br)[C@H]1C(=O)O[C@H](C#N)c1cccc(Oc2ccccc2)c1	11.9% (inactive)
O=C(Cl)c1cccc(C(=O)Cl)c1	-3.51% (inactive)
O=C(O)CCCCCCC(=O)O	-5.91% (inactive)
Fc1ccc(Br)cc1	-1.54% (inactive)
C=CC(=O)OCC[N+](C)(C)C	2.09% (inactive)
COC(=O)c1ccc(I)cc1S(=O)(=O)NC(=O)Nc1nc(C)nc(OC)n1	-2.48% (inactive)
O=C(OCC1CCC2OC2C1)C1CCC2OC2C1 (stereo not given)	2.61% (inactive)
CCCCCCCCCCCCc1ccccc1	-0.535% (inactive)
Oc1ccc(C(c2ccc(O)cc2)C(Cl)(Cl)Cl)cc1	-3.4% (inactive)
CCOC(=O)C(C)Oc1ccc(Oc2nc3ccc(Cl)cc3o2)cc1 (stereo not given)	-9.4% (inactive)
CCC(C)(C)C1CCC(O)CC1 (stereo not given)	1.97% (inactive)
CCCCN(CCCC)CCCCCCN(CCCC)CCCC	-4.69% (inactive)
O=C1CCCCCCCCCCC1	-4.42% (inactive)
CCCCCCCCCCCCO	-3.58% (inactive)
CC(C)(C)C1CCC(O)CC1 (stereo not given)	-3.97% (inactive)
CCCCOCCOCCOC(C)=O	-0.502% (inactive)
CC(=O)c1c(C)c([N+](=O)[O-])c(C(C)(C)C)c([N+](=O)[O-])c1C	6.99% (inactive)
C=C(C)C(=O)OCCCCCCCCCCCC	1.89% (inactive)
CCCCC(CC)COC(=O)c1ccc(C(=O)OCC(CC)CCCC)cc1 (stereo not given)	0.101% (inactive)
